Results on 39 sequences are retold here after the supplement of paper PMC6555819.

The first test has as its system THRa homodimer (NR concentration 90 nM). The experiment in a line: PBM binding z-score (relative to random genomic background probes); higher = stronger binding; sequences stand for … in GC…GCGATTGACAGCGTAGAATGAAGG
An outline of the steps:
(§1)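 Binding z-scores were set against random background probes. The data came from custom Agilent 4×180K protein-binding microarrays carrying double-stranded probes with 34-nt variable regions, incubated 1 h with ligand-free nuclear receptor dimers. Partner-specific antibodies detected binding, and scanned fluorescence was regression-normalized.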
Sequence ATATGTAGGTTACATCCGGGTCATCCAGGCTATG yielded a PBM binding z-score of 2.64.

TCTGCTAGGTCAACGATGGTCAGTTAATCTGCTA: the PBM binding z-score stood at 0.73.

The sequence CGTCCAAGGTCACGGTCAGTGAAAGAGACTCGAA gave a PBM binding z-score of 3.63.

As for CCAGACAGGTGAGAAGGTAACTCAGCCTCGATTA, the PBM binding z-score stood at 0.236.

Regarding GATACAGGGTCGGCTAGAGGCCAGAGTATGGAAA, the PBM binding z-score was -0.62.

In turn, CCTAGTTGTTCAGGAGGTCACACACCGGATATGA came in with a PBM binding z-score of 2.81.

On to TCGAGTAGGTCACGGGGGCATTCAGGGATGAAGA, for which the PBM binding z-score worked out at 1.6.

AGAATGAGGTTAAGTTCAGGGAAACAGAATACAT returned a PBM binding z-score of 1.48.

Turning to CCTACTGGGCCAAAAAGGTCATTGATGCCGATAA, the PBM binding z-score was 0.474.

The sequence AATACAGGGTCACGAGGCCAGAGTAGGTACGAAT had a PBM binding z-score of 2.21.

Regarding CCTTACGGGTAACGAGGTTATAGCACGACGAGCG, the PBM binding z-score is 0.247.

With CCTACTGGGCCAAAAAGTTCATTGATGCCGATAA, the PBM binding z-score was -0.23.

Regarding AGAATGAGGTCAAGATCAGGGAAACAGAATACAT, the PBM binding z-score worked out at 2.98.

For the sequence CTATGTAGGTTAGGGGGGTCATTCAGTTTGAAAG, the PBM binding z-score was 3.25.

Take TGTCAATGTTCAAAGGTAACGTAAGTATCCACAC: the PBM binding z-score is -0.064.

CGTCCAAAGTCAAAGGTCAGTGAAGAGATGACGG: the PBM binding z-score turned out to be 0.117.

Take ATATGTAGGTTAGCTGAGGTCATTCAGACTAGGC: the PBM binding z-score is 4.38.

TCTAGTTGGTCACGGAGGTCCCACACGACGGGTA had a PBM binding z-score of 0.108.

Regarding CGAACTAGGTCGAGGACAGTGAATCTCCGCACGC, the PBM binding z-score is 1.45.

In turn, CAAACTAGGTCACCGAAAGGTCAAAGTCCGCATG registered a PBM binding z-score of 2.96.

Sequence CCTGCTAGGTCATGGTCAGCGAATCTACAGTATG had a PBM binding z-score of 1.16.

Sequence CGTCCAAGGTCAAGGTCAATGAAAGAGACTCGAA had a PBM binding z-score of 3.41.

Sequence TAGCCTAGGTCATGCGGGACAGTATAGTGTCGGC returned a PBM binding z-score of 0.939.

In turn, CCTCGGAGGACAACAGGAGGTCATAGCTGCCAGA displayed a PBM binding z-score of 1.5.

As for CGCACTAGGTCATCCAGGACAGTGAATACATTGA, the PBM binding z-score is 2.4.

As for TAGCCTAGGTCGTTCAGGGGCCAGTATAGAAAGC, the PBM binding z-score is -0.169.

CTATGTAGGTCAAGGGGGTCATTCAGTTTGAAAG yielded a PBM binding z-score of 2.15.

In turn, ATATGTAGGTTATCTGGGGTCATTCAGACTAGGC had a PBM binding z-score of 3.91.

The sequence TCTCGGAGGACACAAAGGTCAGAGCTTTCCAGAG showed a PBM binding z-score of 0.913.

As for CGTCCAAGGTCGAAGGTCAGTGAAGAGATGACGG, the PBM binding z-score is 0.66.

In turn, TAGCCTAGGTCATTCAGGGGCCACTATAGAAAGC had a PBM binding z-score of 1.05.

In turn, AGTCAAAGTTCAGGACGACGTAACGTAAAGCACG came in with a PBM binding z-score of 0.216.

In the case of CCTAGTGGGCCAAGGTCATTGATCAGTCAAAGCA, the PBM binding z-score is 2.05.

AGAATGAGGTTAAACGTAGATCAGGGAAGAAAGT yielded a PBM binding z-score of 0.549.

CCTAGTTGGTCAAGGTCACATACGCTATAGGTAC yielded a PBM binding z-score of 3.88.

With TTACCAAGGTCAAGGTCGTTGATCCCTCTGTAGA, the PBM binding z-score was 3.6.

CCTTACGGGTCAAGGTTATAGCCCGGGTGGTACG registered a PBM binding z-score of 0.694.

The sequence TCTGCTAGGTCATCGATGGTCAGCTAATCTGCTA registered a PBM binding z-score of 0.553.

For the sequence CTATGTGGGTTAAGGGGGTCATTCAGTTTGAAAG, the PBM binding z-score came to 3.69.

Another test deals with VDR homodimer (NR concentration 270 nM). Described as above. An outline of the steps:
as §1
For ATATGTAGGTTACATCCGGGTCATCCAGGCTATG, the PBM binding z-score turned out to be 2.44.

As to TCTGCTAGGTCAACGATGGTCAGTTAATCTGCTA, the PBM binding z-score was -0.183.

As for CGTCCAAGGTCACGGTCAGTGAAAGAGACTCGAA, the PBM binding z-score came to 2.8.

In turn, CCAGACAGGTGAGAAGGTAACTCAGCCTCGATTA yielded a PBM binding z-score of 0.403.

The sequence GATACAGGGTCGGCTAGAGGCCAGAGTATGGAAA yielded a PBM binding z-score of 0.35.

The sequence CCTAGTTGTTCAGGAGGTCACACACCGGATATGA gave a PBM binding z-score of 3.5.

TCGAGTAGGTCACGGGGGCATTCAGGGATGAAGA gave a PBM binding z-score of 3.74.

AGAATGAGGTTAAGTTCAGGGAAACAGAATACAT: the PBM binding z-score was 3.44.

Regarding CCTACTGGGCCAAAAAGGTCATTGATGCCGATAA, the PBM binding z-score came to 2.01.

In the case of AATACAGGGTCACGAGGCCAGAGTAGGTACGAAT, the PBM binding z-score came to 3.31.

CCTTACGGGTAACGAGGTTATAGCACGACGAGCG gave a PBM binding z-score of 0.527.

For CCTACTGGGCCAAAAAGTTCATTGATGCCGATAA, the PBM binding z-score amounted to 4.38.

AGAATGAGGTCAAGATCAGGGAAACAGAATACAT: the PBM binding z-score is 3.31.

Take CTATGTAGGTTAGGGGGGTCATTCAGTTTGAAAG: the PBM binding z-score is 6.97.

On to TGTCAATGTTCAAAGGTAACGTAAGTATCCACAC, for which the PBM binding z-score was -0.453.

For CGTCCAAAGTCAAAGGTCAGTGAAGAGATGACGG, the PBM binding z-score amounted to 0.98.

In turn, ATATGTAGGTTAGCTGAGGTCATTCAGACTAGGC came in with a PBM binding z-score of 5.55.

As for TCTAGTTGGTCACGGAGGTCCCACACGACGGGTA, the PBM binding z-score was -0.235.

In turn, CGAACTAGGTCGAGGACAGTGAATCTCCGCACGC displayed a PBM binding z-score of 0.0594.

With CAAACTAGGTCACCGAAAGGTCAAAGTCCGCATG, the PBM binding z-score came to 4.24.

The sequence CCTGCTAGGTCATGGTCAGCGAATCTACAGTATG displayed a PBM binding z-score of 0.226.

For CGTCCAAGGTCAAGGTCAATGAAAGAGACTCGAA, the PBM binding z-score was 3.28.

TAGCCTAGGTCATGCGGGACAGTATAGTGTCGGC came in with a PBM binding z-score of 1.16.

Regarding CCTCGGAGGACAACAGGAGGTCATAGCTGCCAGA, the PBM binding z-score amounted to 2.44.

In the case of CGCACTAGGTCATCCAGGACAGTGAATACATTGA, the PBM binding z-score is 1.76.

As to TAGCCTAGGTCGTTCAGGGGCCAGTATAGAAAGC, the PBM binding z-score came out at 0.675.

CTATGTAGGTCAAGGGGGTCATTCAGTTTGAAAG displayed a PBM binding z-score of 7.37.

For the sequence ATATGTAGGTTATCTGGGGTCATTCAGACTAGGC, the PBM binding z-score stood at 5.88.

For TCTCGGAGGACACAAAGGTCAGAGCTTTCCAGAG, the PBM binding z-score amounted to 2.06.

Turning to CGTCCAAGGTCGAAGGTCAGTGAAGAGATGACGG, the PBM binding z-score was 1.14.

TAGCCTAGGTCATTCAGGGGCCACTATAGAAAGC returned a PBM binding z-score of 1.92.

Regarding AGTCAAAGTTCAGGACGACGTAACGTAAAGCACG, the PBM binding z-score stood at 2.05.

Turning to CCTAGTGGGCCAAGGTCATTGATCAGTCAAAGCA, the PBM binding z-score amounted to 2.91.

AGAATGAGGTTAAACGTAGATCAGGGAAGAAAGT: the PBM binding z-score came to 1.04.

Sequence CCTAGTTGGTCAAGGTCACATACGCTATAGGTAC had a PBM binding z-score of 3.56.

Regarding TTACCAAGGTCAAGGTCGTTGATCCCTCTGTAGA, the PBM binding z-score amounted to 4.9.

Sequence CCTTACGGGTCAAGGTTATAGCCCGGGTGGTACG returned a PBM binding z-score of 1.24.

In the case of TCTGCTAGGTCATCGATGGTCAGCTAATCTGCTA, the PBM binding z-score was -0.0904.

CTATGTGGGTTAAGGGGGTCATTCAGTTTGAAAG showed a PBM binding z-score of 6.5.
